Test results from publication PMC7819943, “Rice protein-binding microarrays: a tool to detect cis-acting elements near promoter regions in rice”.
In all, about 39,000 sequences were measured (“fluorescence intensity (a.u.)”: median about 4,300, highest 2% from about 39,000 on). The entries come from a sample that favours the highest values as a whole.

target: T1, OsSMF1 (Oryza sativa, UniProt Q6ZLB0 1-436); assay: protein-binding microarray (RPBM); PBS, 2% BSA, 51.3 ng/ul salmon testes DNA, 50 uM zinc acetate, 200 nM TF, 25 C, 1 h; high values mean tight binding; settings: protein: recombinant; tags: N-terminal polyhistidine and DsRed monomer fusion (pET32a); chain copies: 2; label: CyDye5-dUTP incorporated in the synthesized complementary strand; 3' TTTTT single-stranded linker to array surface; dsDNA, one strand shown
T1 sequence: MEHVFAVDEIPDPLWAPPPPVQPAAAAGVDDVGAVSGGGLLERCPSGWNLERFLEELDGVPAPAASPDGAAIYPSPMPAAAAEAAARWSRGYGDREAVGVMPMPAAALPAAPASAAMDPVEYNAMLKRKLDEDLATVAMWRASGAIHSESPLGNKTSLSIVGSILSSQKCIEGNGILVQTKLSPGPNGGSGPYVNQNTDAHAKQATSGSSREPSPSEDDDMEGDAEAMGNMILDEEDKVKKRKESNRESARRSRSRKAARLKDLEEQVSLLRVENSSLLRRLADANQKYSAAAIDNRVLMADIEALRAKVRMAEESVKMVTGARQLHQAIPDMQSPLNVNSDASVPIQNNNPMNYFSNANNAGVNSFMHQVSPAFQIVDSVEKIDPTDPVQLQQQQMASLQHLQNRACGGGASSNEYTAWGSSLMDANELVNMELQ
In short: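 Per-feature fluorescence intensity (arbitrary units), read on an Axon 4000B scanner, is the binding signal. Transcription factors carrying an N-terminal polyhistidine tag and DsRed fusion were expressed in E. coli BL21-CodonPlus and purified on Ni–NTA. A custom Agilent array, made double-stranded by primer extension with Cy5-dUTP and blocked with 2% BSA, was incubated with 200 nM protein in PBS, 2% BSA, salmon testes DNA and 50 µM zinc acetate at 25 °C for 1 h and then washed.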

| Sequence | binding signal |
| --- | --- |
| CTATGTTTTACACTTACACTCCTATCAAAATCCTACGTTTCGGAGTCACCTAGTGCAG | 22600 fluorescence intensity (a.u.) |
| TCTCTCTCATCCTTCCAATCGATCTCCTCGACCTGCTATGCGGAGTCACCTAGTGCAG | 3440 fluorescence intensity (a.u.) |
| ACCAGGTGGCTACAGCTGGCTAAATACCCAGTCACTACCACGGAGTCACCTAGTGCAG | 3680 fluorescence intensity (a.u.) |
| GTGGCGCGCGCGCGCACGCACGCTGGGCGACACGCCACGCCGGAGTCACCTAGTGCAG | 4530 fluorescence intensity (a.u.) |
| ATTTGGGATGTCTTTATCTCATCCAATTAATCCACGGATACGGAGTCACCTAGTGCAG | 49200 fluorescence intensity (a.u.) |
| TAACTTCTTGCAGAAATGCCTCGTCATCGGTGACGCCGTTCGGAGTCACCTAGTGCAG | 4870 fluorescence intensity (a.u.) |
| TCGGCCGTCGGATCGCGCGCGAAACGCTGTGATGTGCTGGCGGAGTCACCTAGTGCAG | 4480 fluorescence intensity (a.u.) |
| TCCTCTTCTCCTCCGCCGCATCAGCAATCTCTCTTTCTACCGGAGTCACCTAGTGCAG | 4100 fluorescence intensity (a.u.) |
| TCCCAAACCCCGCGCCGCCTCTTACCGCTTCGCGTCAGCTCGGAGTCACCTAGTGCAG | 63900 fluorescence intensity (a.u.) |
| CGGCGAGGCGAACTCAACGGGTACGCAAAGCGAAGAGGAGCGGAGTCACCTAGTGCAG | 45600 fluorescence intensity (a.u.) |
| CAAATACTACATCACACAGGTCAGCAGAAATTTCACTCTTCGGAGTCACCTAGTGCAG | 4100 fluorescence intensity (a.u.) |
| TGGTAACTAAACTGCCATGTCAGGGACAGATCGACCAGTGCGGAGTCACCTAGTGCAG | 5160 fluorescence intensity (a.u.) |
| CGCCATCGCCAACGCCAACGCCTCCGCGGACTCCATTGTCCGGAGTCACCTAGTGCAG | 3650 fluorescence intensity (a.u.) |
| GAATAGAACATGTACAGTGACACATCTGCATTGGAAGCGTCGGAGTCACCTAGTGCAG | 7380 fluorescence intensity (a.u.) |
| CAAATGCAGAAAAGATAATCTCCTTTCTCTCTCTATTAAACGGAGTCACCTAGTGCAG | 31100 fluorescence intensity (a.u.) |
| GTGGAGGCGAGGCGGCGAGAGGCGGGTAGCAGTGGAGGAGCGGAGTCACCTAGTGCAG | 3430 fluorescence intensity (a.u.) |
| AATACTGAATACTAGTGCAACGTCATTGAAAATTTTATCCCGGAGTCACCTAGTGCAG | 5090 fluorescence intensity (a.u.) |
| TATATATTATACCATTAATGACTGATCCTACCCTCTCATACGGAGTCACCTAGTGCAG | 3290 fluorescence intensity (a.u.) |
| TTCACTCGAGGAGGCGGCGGAGGCAGTCCACGTCAGCAACCGGAGTCACCTAGTGCAG | 39000 fluorescence intensity (a.u.) |
| ACTATATATATACACTACGGTTGACAAAGACATCCCAACACGGAGTCACCTAGTGCAG | 3240 fluorescence intensity (a.u.) |
| ATGCCATGCCAACGCACTATGCCTGGTATCCTTAGCCATCCGGAGTCACCTAGTGCAG | 4060 fluorescence intensity (a.u.) |
| TGCGATTTTAGACGATTATCGTGCGATTATCACGGTTATCCGGAGTCACCTAGTGCAG | 3360 fluorescence intensity (a.u.) |
| TATAGCAAAGAAAAGTAAAATAAGAGGCATGAGCTCACGCCGGAGTCACCTAGTGCAG | 37800 fluorescence intensity (a.u.) |
| CAAATAGAACATAGCCATACGAAATGACTCACTAACCTCTCGGAGTCACCTAGTGCAG | 4910 fluorescence intensity (a.u.) |
| TATGTATGATCTCTTCCTGTAACATTTTCATCATCTAACCCGGAGTCACCTAGTGCAG | 3480 fluorescence intensity (a.u.) |
| TCTTTGGTGATGGATAATAACCCGATATAAACAATATAGACGGAGTCACCTAGTGCAG | 65000 fluorescence intensity (a.u.) |
| AGTAAATCCACATCAACAGCATTCTGTTGTTAACTCTGCCCGGAGTCACCTAGTGCAG | 6820 fluorescence intensity (a.u.) |

| Sequence | binding signal |
| --- | --- |
| CGCCGGTGCTGATGCTGATCGATCTTACGTCGCGTCGCGACGGAGTCACCTAGTGCAG | 3280 fluorescence intensity (a.u.) |
| CAGGGGCATTTCCGTAAACTCCCACGTGGCACAGATACGGCGGAGTCACCTAGTGCAG | 13200 fluorescence intensity (a.u.) |
| TAGTTTCACTTATTATTTATTTCAGTAAAAGAAAGTTTCCCGGAGTCACCTAGTGCAG | 3690 fluorescence intensity (a.u.) |
| CCAATTTGACGTGAAATGTTTAGATGATCTCTTGCCAGTACGGAGTCACCTAGTGCAG | 3150 fluorescence intensity (a.u.) |
| ACGGCGGGAACAATTGTGGGCGGTGGCCTTGGCCGAATCGCGGAGTCACCTAGTGCAG | 55000 fluorescence intensity (a.u.) |
| GTCGCGCGCTTGGTGGCTTGCAAGAACCAGCTCCACCGCGCGGAGTCACCTAGTGCAG | 3300 fluorescence intensity (a.u.) |
| TATATAAGAGACCTCACCTCCAAGAATCTCCAGAGAGAGACGGAGTCACCTAGTGCAG | 22900 fluorescence intensity (a.u.) |
| CAATTCCGACGAAATCCGGTCGGATTTCACGAAATTTCGACGGAGTCACCTAGTGCAG | 20600 fluorescence intensity (a.u.) |
| TGTATGTCGGGTTGTCGATGATCAAGCCAGTGACACGCTTCGGAGTCACCTAGTGCAG | 4000 fluorescence intensity (a.u.) |
| AATCGGTGTCGTTTTGCACGGCGTGTGCCACGTCAGCGTTCGGAGTCACCTAGTGCAG | 52000 fluorescence intensity (a.u.) |
| TTTGCATGCTTCATTACCACCTTCATCCACGTTGAAAGTACGGAGTCACCTAGTGCAG | 4160 fluorescence intensity (a.u.) |
| TCTATATTCTACTCAATGCTTGGTTCTAAATTGGCCTCAACGGAGTCACCTAGTGCAG | 24700 fluorescence intensity (a.u.) |
| TTTCCTTGGAGAATCCAGATCAGCTTCCTAATCACCCTCACGGAGTCACCTAGTGCAG | 4040 fluorescence intensity (a.u.) |
| AGCTCGTGACGTTAATCTCCGTATAACCAAGCCATGTTGTCGGAGTCACCTAGTGCAG | 6620 fluorescence intensity (a.u.) |
| AAGTCTGCAGTTGCACTGGGAGTTGACAAAGAAGATGACGCGGAGTCACCTAGTGCAG | 3550 fluorescence intensity (a.u.) |
| TACCGTCCCTCAACTTTATGTCGAGTCTATATGACATACCCGGAGTCACCTAGTGCAG | 4220 fluorescence intensity (a.u.) |
| GATTCATTTAACAATTATATGAATGTGGGAAATGCTAGAACGGAGTCACCTAGTGCAG | 44400 fluorescence intensity (a.u.) |
| ATCGTGTGACGACGTCTCGTCTCGTCTCCCTCTCCCGACCCGGAGTCACCTAGTGCAG | 3260 fluorescence intensity (a.u.) |
| GGGCACTCGAACCATCTAGTGCAGACGTGGTAACTGGCGCCGGAGTCACCTAGTGCAG | 5510 fluorescence intensity (a.u.) |
| GCAGGGCAGGCTGACAGCTCATCTTCTCAGAGGATCCGATCGGAGTCACCTAGTGCAG | 5100 fluorescence intensity (a.u.) |
| TGAAAATCGCATACTAATTAGCTATTAGTCATGAGCTCTTCGGAGTCACCTAGTGCAG | 3590 fluorescence intensity (a.u.) |
| TTATATTTTAATTAAAACTATTATAATACACAATACGTCACGGAGTCACCTAGTGCAG | 7060 fluorescence intensity (a.u.) |
| TGAAAATTTGTACACGTAAGTAATAGATGGTACCAATAGACGGAGTCACCTAGTGCAG | 5890 fluorescence intensity (a.u.) |
| TATCAAAATCCACTGCAACATTTAATACATACATAGTGAACGGAGTCACCTAGTGCAG | 21300 fluorescence intensity (a.u.) |
| GTTTGAATAGGTCTTTCGTCCCACGTGGCATTGACGTGGCCGGAGTCACCTAGTGCAG | 45700 fluorescence intensity (a.u.) |
| AACCAACGGTCGCTGTTACGCCACGTCACCTCACCGACGCCGGAGTCACCTAGTGCAG | 39200 fluorescence intensity (a.u.) |
| GATCATGAGCTCCACGGCGGCCAACGTGGCGGCGCCGACGCGGAGTCACCTAGTGCAG | 8640 fluorescence intensity (a.u.) |
